Results filed as inconclusive are left out. Where a call stands in place of a potency, no number is given. Active and inactive are the calls of the source. Unless noted, the call rests on the fitted dose curve; in most records, active means well fitted curve in the direction sought with a large enough effect; inconclusive means small, poorly fitted or top-dose-only effect, or another doubt; inactive means no such curve, though single readings can be large; an effect the other way counts as inactive or inconclusive.
What was measured:
[1] = Cell Viability - Mesenchymal (AID 546); conditions: mesenchymal cells viability, qHTS; activity change, negative = cytotoxicity: at 91.7 µM (top of the series);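 further: cells exposed to compound for 40 hours before reading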; further: potency means the concentration at half of the fitted maximal effect
Procedure, shortened: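 AC50 values reflect the drop in intracellular ATP in a human kidney mesenchymal line derived from normal glomeruli. Treatment lasts 40 hr at 37 °C in complete medium, and the signal comes from CellTiter-Glo luminescence.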

[2] = Cellular Toxicity (caspase-3) HepG2 (AID 654); further: potency means the concentration at half of the fitted maximal effect;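 on caspase-3 activation: cells exposed to compound for 16 hours before reading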
Procedure, shortened: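 qHTS, HepG2, 1500 cells/well, complete medium; cpd 16 h 37 °C; Caspase-Glo 3/7, 20 min RT; lum. Norm: DMSO vs 100 uM tamoxifen; AC50 Hill fit.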

[3] = Cellular Toxicity (caspase-3) Jurkat (AID 655);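 further: cells exposed to compound for 16 h at 37 °C before reading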; further: potency means the concentration at half of the fitted maximal effect
Procedure, shortened: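 Jurkat cells (5000/well) in complete medium were treated with compounds for 16 hr at 37 °C, then Caspase-Glo 3/7 luminescence was read after 20 min at room temperature. Data normalized to DMSO (basal) and 100 uM tamoxifen (100%); AC50 from Hill fit.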

[4] = Cellular Toxicity (caspase-3) HUV-EC-C (AID 656)
Procedure, shortened: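 HUV-EC-C endothelial cells, 1000/well, were pre-incubated 5 hr at 37°C, then exposed to compounds for 16 hr at 37°C. Caspase-Glo 3/7 luminescence was read after 20 min at room temperature. AC50 came from Hill fits, normalized to DMSO and 100 uM tamoxifen.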

[5] = Cellular Toxicity (caspase-3) SHSY5Y (AID 657)
Procedure, shortened: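 SH-SY5Y human neuroblastoma cells (1500/well) were treated with compounds for 16 h at 37 °C, then Caspase-Glo 3/7 luminescence was read after 1 h at room temperature. Data normalized to DMSO and 10 uM staurosporine; AC50 from Hill fits.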

[6] = Cellular Toxicity (caspase-3) BJ (AID 658)
Procedure, shortened: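 Readout: Caspase-Glo 3/7 luminescence increase in BJ cells after 16 hr treatment at 37 °C. Staurosporine and tamoxifen served as positive controls; AC50 values came from Hill modelling of data normalized to DMSO and 10 uM staurosporine.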

[7] = Cellular Toxicity (caspase-3) MRC-5 (AID 659)
Procedure, shortened: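 Concentration-dependent caspase 3/7 activation is measured in human normal lung fibroblasts (MRC-5) following 16-hour treatment. AC50 values come from standard Hill-equation modeling of luminescence normalized to DMSO and 10 uM staurosporine.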

[8] = Cellular Toxicity (caspase-3) Mesangial (AID 660); conditions: Potency: caspase-3 activation;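 further: combined caspase 3 and 7 activity read by Caspase-Glo luminescence; cells exposed to compound for 16 h before the caspase read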; further: potency means the concentration at half of the fitted maximal effect
Procedure, shortened: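 Concentration-response qHTS: compound-induced rise in caspase 3/7 luminescence in human mesangial cells after 16 h, normalized to DMSO and 100 uM tamoxifen controls.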

[9] = Cellular Toxicity (caspase-3) SK-N-SH (AID 661); further: potency means the concentration at half of the fitted maximal effect
Procedure, shortened: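 Caspase 3/7 activation is measured as a luminescence increase from aminoluciferin released by substrate cleavage in SK-N-SH cells after 16 hr compound treatment; values are AC50 from concentration-response curves.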

[10] = target: 3',5'-cyclic-AMP phosphodiesterase 4B (Homo sapiens) (UniProt Q07343); assay: qHTS Assay for Inhibitors of PDE-IV (AID 607; active means well fitted activation curve with a large enough effect in the main read-out, with a control signal flat, not every such curve was filed as active)
Sequence of 3',5'-cyclic-AMP phosphodiesterase 4B (Homo sapiens) (Q07343 whole entry, looked up): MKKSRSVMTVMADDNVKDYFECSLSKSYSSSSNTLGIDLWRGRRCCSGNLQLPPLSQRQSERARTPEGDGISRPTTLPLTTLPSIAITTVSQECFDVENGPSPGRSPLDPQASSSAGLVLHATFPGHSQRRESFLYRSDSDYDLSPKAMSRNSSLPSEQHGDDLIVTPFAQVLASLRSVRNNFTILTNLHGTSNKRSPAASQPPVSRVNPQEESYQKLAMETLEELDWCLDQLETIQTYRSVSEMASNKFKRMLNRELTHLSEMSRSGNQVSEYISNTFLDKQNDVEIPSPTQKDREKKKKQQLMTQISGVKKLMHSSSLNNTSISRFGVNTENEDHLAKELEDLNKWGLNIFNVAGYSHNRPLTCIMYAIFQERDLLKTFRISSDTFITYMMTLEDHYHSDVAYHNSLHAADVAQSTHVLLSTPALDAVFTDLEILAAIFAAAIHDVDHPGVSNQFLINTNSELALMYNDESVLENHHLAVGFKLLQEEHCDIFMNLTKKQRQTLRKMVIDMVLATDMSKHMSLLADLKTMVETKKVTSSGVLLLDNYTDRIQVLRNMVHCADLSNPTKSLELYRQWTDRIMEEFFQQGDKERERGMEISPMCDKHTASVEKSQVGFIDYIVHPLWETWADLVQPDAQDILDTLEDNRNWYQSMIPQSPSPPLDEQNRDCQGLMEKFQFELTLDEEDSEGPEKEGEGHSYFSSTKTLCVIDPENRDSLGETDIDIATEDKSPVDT
Procedure, shortened: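 ACTOne HEK293 cells carry a modified cAMP-gated CNG channel and express endogenous PDE4; plated 1000 cells/well, compounds up to 22.9 uM final. Membrane-potential dye fluorescence (ex 535/em 590) was read; parental cells received 10 uM forskolin + 100 uM RO 20-1724.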

Row | SMILES | Potency [1] | Potency [2] | Potency [3] | outcome [4] | outcome [5] | outcome [6] | outcome [7] | Potency [8] | Potency [9] | outcome [10] | activity change, negative = cytotoxicity [1]
1 | NCCO | inactive | inactive | inactive | inactive | inactive | inactive | inactive | inactive | inactive |  | 
2 | COc1cc(CNC(=O)CCCC/C=C/C(C)C)ccc1O | inactive | inactive | inactive | inactive | inactive | inactive | inactive | inactive | inactive |  | 
3 | N#C/C(=C\c1ccc(O)c(O)c1)C(=O)NCc1ccccc1 |  |  |  |  |  |  |  |  |  | inactive | 
4 | COc1cc(/C=C/C(=O)CC(=O)/C=C/c2ccc(O)c(OC)c2)ccc1O | inactive | inactive |  | inactive | inactive | inactive |  |  | inactive |  | 
5 | Cc1ccc(C(=O)c2ccc(CC(=O)O)n2C)cc1 |  |  |  |  |  |  |  |  |  | inactive | 
6 | Nc1ccc(O)c(C(=O)O)c1 | inactive | inactive | inactive | inactive | inactive | inactive | inactive | inactive | inactive | inactive | 
7 | Nc1nc2ccc([N+](=O)[O-])cc2s1 | inactive | inactive | inactive | inactive | inactive | inactive | inactive | inactive | inactive |  | 
8 | CCCOC(=O)c1ccc(O)cc1 | inactive | inactive | inactive | inactive | inactive | inactive | inactive | inactive | inactive |  | 
9 | c1ccc2sc(SSc3nc4ccccc4s3)nc2c1 | inactive | inactive | inactive | inactive | inactive | inactive | inactive | inactive | inactive |  | 
10 | CC(=O)SCC[N+](C)(C)C |  |  |  |  |  |  |  |  |  | inactive | 
11 | O=C(Nc1cccc(C(=O)Nc2ccc(S(=O)(=O)O)c3cc(S(=O)(=O)O)cc(S(=O)(=O)O)c23)c1)Nc1cccc(C(=O)Nc2ccc(S(=O)(=O)O)c3cc(S(=O)(=O)O)cc(S(=O)(=O)O)c23)c1 |  |  |  |  |  |  |  |  |  | inactive | 
12 | Oc1ccccc1O | inactive | inactive | inactive | inactive |  | inactive | inactive | inactive | inactive | inactive | 
13 | CN1CCC[C@H]1c1cccnc1 | inactive | inactive | inactive | inactive | inactive | inactive | inactive | inactive | inactive |  | 
14 | O=C(O)c1cc([N+](=O)[O-])ccc1NCCCc1ccccc1 |  |  |  |  |  |  |  |  |  | inactive | 
15 | S=c1[nH]c2ccccc2s1 | inactive | inactive | inactive | inactive | inactive | inactive | inactive | inactive | inactive |  | 
16 | Cc1nc2sccn2c(=O)c1CCN1CCC(=C(c2ccccc2)c2ccc(F)cc2)CC1 |  |  |  |  |  |  |  |  |  | inactive | 
17 | CCCCCCCCCCCCCCCCCC(=O)O | inactive | inactive | inactive | inactive | inactive | inactive | inactive | inactive | inactive |  | 
18 | CN(C)c1ccc(C(=C2C=CC(=[N+](C)C)C=C2)c2ccccc2)cc1 | 316 nM (active) | 631 nM (active) |  | inactive |  |  |  | 1260 nM (active) | 1000 nM (active) | inactive | 
19 | O=C(O)/C=C\C(=O)O | inactive | inactive | inactive | inactive | inactive | inactive | inactive | inactive | inactive |  | 
20 | N=C1N=C(N)c2cc3ccccc3cc21 |  |  |  |  |  |  |  | inactive | 31600 nM (active) |  | -91.8% (active)
21 | N#C/C(=C\c1ccc(O)c(O)c1)C(=O)c1ccc(O)c(O)c1 |  |  |  |  |  |  |  |  |  | inactive | 
22 | Nc1ccc([N+](=O)[O-])cc1O | inactive | inactive | inactive | inactive | inactive | inactive | inactive | inactive | inactive |  | 
23 | O=C1CN(/N=C/c2ccc([N+](=O)[O-])o2)C(=O)N1 | inactive | inactive | inactive | inactive | inactive | inactive | inactive | inactive | inactive |  | 
24 | O=C1NC(O)=NC1(c1ccccc1)c1ccccc1 |  |  |  |  |  |  |  |  |  | inactive | 
25 | Nc1ccc(O)c([N+](=O)[O-])c1 | inactive | inactive | inactive | inactive | inactive | inactive | inactive | inactive | inactive |  | 
26 | c1cnc2c(c1)ccc1cccnc12 | inactive | inactive | 6310 nM (active) | inactive | inactive | inactive | inactive | inactive | inactive | inactive | 
27 | C#C[C@]1(O)CC[C@H]2[C@@H]3CCc4cc(O)ccc4[C@H]3CC[C@@]21C | inactive | inactive | inactive | inactive | inactive | inactive | inactive | inactive | inactive |  | 
28 | CC1(C)S[C@@H]2[C@H](NC(=O)[C@H](N)c3ccccc3)C(=O)N2[C@H]1C(=O)O | inactive | inactive | inactive | inactive | inactive | inactive | inactive | inactive | inactive |  | 
29 | CN(C)CCC(c1ccc(Cl)cc1)c1ccccn1 (configuration not stated) | inactive | inactive | inactive | inactive | inactive | inactive | inactive | inactive | inactive |  | 

Source: PubChem BioAssay (NCATS)
